# From PubChem BioAssay (Tox21)
# The source made the active and inactive calls. Entries that show only a call come without a potency. The call rests on the fitted dose curve.
# Assay: G protein-coupled receptor (GPCR) small molecule agonists, calcium flux assay: HEK293 wild type cell line counter screen (AID 1920065)
# Conditions: HEK293 WT calcium flux, fluorescence, agonist mode; series mostly up to 57.6 µM
# Text: U.S. Tox21 Program National Center for Advancing Translational Sciences [NCATS] Division of Preclinical Innovation [DPI] U.S. Environmental Protection Agency [EPA] National Institutes of Environmental Health Sciences [NIEHS] National Toxicology Program [NTP] U.S. Food and Drug Administration [FDA] Assay overview: The increased intracellular calcium release that occurred upon G protein-coupled receptor (GPCR) activation led to the frequent use of calcium flux assays to detect GPCR activation. For the purpose of studying and screening compounds that may activate GPCR, receptor-overexpressing models were typically generated using Hek293 wild-type (WT) cells. In order to eliminate the compounds that may have induced calcium release for non-specific activation, a counter-assay utilizing calcium flux on Hek293 WT cells was performed. The data were formulated in order to serve as a control for any calcium flux detection utilizing Hek293 cells with either GPCR overexpression or gene modification. The procurement of Hek293 WT cells from ATCC. Fluorescence intensity can be utilized to determine the activation of the compound in a calcium flux assay. As a counter control, this cell line was utilized to screen the Tox21 10K compound library.
# Assay Protocol Summary: Hek293 cells were dispensed at 1500cells/4uL/well in 1536-well black wall/clear bottom plates using a multidrop dispenser. After the assay plates were incubated at a 37 C/5% CO2 incubator for 18 hours, 4 uL of Calcium Dye Solution was added to each well. The plates were incubated at 37 C for 1 hour. For agonist mode, 23 nL of compounds dissolved in DMSO, positive control (ATP) or DMSO only was transferred to the assay plate by a pin tool station. The fluorescence intensity in the plates was measured using FDSS 7000EX kinetic plate reader with a filter set of Ex/Em=480/540 for 3 min at 1 sec intervals. Each test compound was measured at 15 concentrations and in triplicates.
row,Structure (SMILES),Potency
1,NS(=O)(=O)c1ccccc1Cl,inactive
2,CC(=O)Nc1ccc(C)cc1,inactive
3,[Cl][Dy]([Cl])[Cl],inactive
4,CCCCC(CC)COCCC#N (stereo not given),inactive
5,CN(C)CCCNCCCN(C)C,inactive
6,COc1ccc(N)c(C)c1,inactive
7,COC(=O)c1ccc(C)cc1C1=NC(C)(C(C)C)C(=O)N1 (stereo not given),inactive
8,CC(C)CCCCCCCCCCCCCCC(=O)O,inactive
9,NS(=O)(=O)c1ccccc1OC(F)(F)F,inactive
10,COC(=O)c1ccc([N+](=O)[O-])cc1,inactive
11,C=C(C)C(=O)OCCC(F)(F)C(F)(F)C(F)(F)C(F)(F)C(F)(F)C(F)(F)F,inactive
12,O=C(c1ccc2c(c1)C(=O)OC2=O)c1ccc2c(c1)C(=O)OC2=O,inactive
13,CC(C)(c1ccc(O)cc1)c1ccc(O)cc1,inactive
14,O=C(O)c1cc(N=Nc2ccc(S(=O)(=O)Nc3ccccn3)cc2)ccc1O,inactive
15,O=C1Cc2cc(Cl)ccc2N1,inactive
16,NS(=O)(=O)c1cc2c(cc1C(F)(F)F)NC(Cc1ccccc1)NS2(=O)=O (stereo not given),inactive
17,CC(C)CC(O)Cc1ccccc1 (stereo not given),inactive
18,O=C(O)c1cc(=O)c2c(OCC(O)COc3cccc4oc(C(=O)O)cc(=O)c34)cccc2o1,inactive
19,CC(C)OCCO,inactive
20,CCCCCOC(C)=O,inactive

row,Structure (SMILES),Potency
1,CC(C)(C)c1cc(Cc2cc(C(C)(C)C)c(O)c(C(C)(C)C)c2)cc(C(C)(C)C)c1O,inactive
2,CC(C)C(=O)O,inactive
3,CCN1CCC[C@H]1CNC(=O)c1c(O)c(Cl)cc(Cl)c1OC,inactive
4,CC[C@@H]1C[C@H](N(Cc2cc(C(F)(F)F)cc(C(F)(F)F)c2)C(C)=O)c2cc(C(F)(F)F)ccc2N1C(=O)OC(C)C,inactive
5,CCN1C(=O)c2ccccc2C1Nc1ccc(OCCN2CCCCC2)cc1 (stereo not given),inactive
6,CCc1ccccc1O,inactive
7,CC(=C(CCOC(=O)C(C)C)SSC(CCOC(=O)C(C)C)=C(C)N(C=O)Cc1cnc(C)nc1N)N(C=O)Cc1cnc(C)nc1N,inactive
8,NC(=O)c1ccc([N+](=O)[O-])cc1Cl,inactive
9,CCc1c(Br)c(Br)c(Br)c(Br)c1Br,inactive
10,C=CC(=O)OCCN(CC)CC,inactive
11,CC(C)N=C(N)/N=C(\N)Nc1ccc(Cl)cc1,inactive
12,CC(C)(C)NC(=O)[C@@H]1CN(Cc2cccnc2)CCN1C[C@@H](O)C[C@@H](Cc1ccccc1)C(=O)N[C@H]1c2ccccc2C[C@H]1O,inactive
13,CCSC(=O)N(CC(C)C)CC(C)C,inactive
14,Cc1cc(C)c(S(=O)(=O)O)cc1N=Nc1cc(S(=O)(=O)O)c2ccccc2c1O,inactive
15,Nc1c(S(=O)(=O)O)cc(Br)c2c1C(=O)c1ccccc1C2=O,inactive
16,N=C(N=C(N)N)N1CCOCC1,inactive
17,CCN(CC)CC(=O)OCC(=O)[C@@]1(O)CC[C@H]2[C@@H]3CCC4=CC(=O)CC[C@]4(C)[C@H]3[C@@H](O)C[C@@]21C,inactive
18,CCCCCCCCCCCC(=O)OC[C@@H](O)[C@H]1OC[C@H](OCCO)[C@H]1OCCO,inactive
19,c1ccc(CSCc2ccccc2)cc1,inactive
20,CCOC(=O)OC(=O)OCC,inactive
